TDP1 inh – inhibitors of human tyrosyl-DNA phosphodiesterase TDP1 | recombinant TDP1, AlphaScreen DNA substrate cleavage | Potency, µM (doses to about 130 µM), without a hit: at the top dose activity change, negative = inhibition, hits mostly inhibitors | hit rate 0.28% among 350,000 | AID 485290; also: nearly all actives have a fitted effect of over 40% in size
Target sequence (Q9NUW8 whole entry, looked up): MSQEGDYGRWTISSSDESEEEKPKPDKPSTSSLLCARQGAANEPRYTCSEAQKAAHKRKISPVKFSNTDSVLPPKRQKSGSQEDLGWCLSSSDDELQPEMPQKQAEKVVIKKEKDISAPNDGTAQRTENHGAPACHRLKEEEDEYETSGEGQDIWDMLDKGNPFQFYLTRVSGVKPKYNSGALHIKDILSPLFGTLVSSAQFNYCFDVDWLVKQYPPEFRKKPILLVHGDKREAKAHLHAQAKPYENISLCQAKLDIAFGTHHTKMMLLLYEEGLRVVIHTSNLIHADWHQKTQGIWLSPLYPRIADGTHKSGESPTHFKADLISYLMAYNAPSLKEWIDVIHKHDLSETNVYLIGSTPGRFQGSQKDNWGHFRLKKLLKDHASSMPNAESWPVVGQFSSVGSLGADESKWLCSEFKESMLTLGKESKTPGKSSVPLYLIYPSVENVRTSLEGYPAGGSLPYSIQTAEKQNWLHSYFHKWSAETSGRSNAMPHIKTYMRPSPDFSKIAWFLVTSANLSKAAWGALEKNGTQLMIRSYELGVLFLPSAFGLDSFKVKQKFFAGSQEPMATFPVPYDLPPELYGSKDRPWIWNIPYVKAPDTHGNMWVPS
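Here, a 5' biotin and 3' phosphotyrosine-FITC DNA oligonucleotide reports Tdp1 activity: intact substrate bridges AlphaScreen beads, while cleavage leaves a 3' phosphate and drops signal. All incubations at room temperature.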
Gal4-VP16 FLuc – counter-screen for ROR gamma inhibitors: Gal4-VP16 reporter; AID 2546; Potency, µM (top dose mostly 53.6 µM), without a hit: top-dose activity, negative = inhibition, usual class: inhibitors; hit rate 3.5% among 310,000; Drosophila S2 Gal4-VP16 UAS-luciferase, luminescence, 20 h;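 also: Gal4-VP16 expression switched on by copper sulfate through the metallothionein promoter; nearly all actives have a fitted effect of over 50% in size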
RORgamma inh – blocks mouse ROR gamma transcriptional activity | P51450 | Drosophila S2 Gal4-RORgamma UAS-luciferase reporter, 20 h | Potency, µM (titrated, usually from 53.6 µM), for inactives: top-dose activity change, negative = inhibition, usual class: inhibitors | hit rate 5.4% among 310,000; also: nearly all actives have a fitted effect of over 60% in size
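ROR gamma transcriptional activity was tracked as Gal4-UAS luciferase output in stably transfected Drosophila Schneider cells, with compound added 1 hr before 700 uM copper sulfate induction and a 20 hr ambient-temperature incubation.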
DT40 TDP1 no CPT – qHTS for Inhibitors of human tyrosyl-DNA phosphodiesterase 1 (TDP1): qHTS in cells in absence of CPT; DT40 Tdp1-/- hTDP1 cells, no CPT, ATP luminescence, 48 h; Potency, µM (top dose mostly 46.2 µM), without a hit: at the highest dose activity change, negative = growth inhibition, actives largely listed as inhibitors; hit rate 15% among 420,000; also: nearly all actives have a fitted effect of over 55% in size
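Growth of hTDP1-complemented DT40 Tdp1-knockout cells is measured by ATP luminescence after at least 48 hr compound exposure at 37 °C, with DMSO substituting for the 20 nM CPT used in the parallel screen.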
DT40 TDP1 CPT – DT40-hTDP1 cell growth loss with CPT | chicken DT40 Tdp1-/-;hTDP1 cells + 20 nM CPT, ATP luminescence, 48 h | AID 686979 | Potency, µM (top dose mostly 46.2 µM), without a hit: at the top dose activity change, negative = growth inhibition, actives largely listed as inhibitors | hit rate 12% among 420,000; also: nearly all actives have a fitted effect of over 55% in size
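Chicken DT40 Tdp1-/- cells complemented with human TDP1, 400 cells/well, exposed to compounds plus 20 nM camptothecin for at least 48 h at 37 C; viability read as ATP content by CellTiter-Glo luminescence.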
Starred values were filed as active, the others as inactive; ? = inconclusive; . = no result shown; ! = repeats disagree; [ ] = another dose, or the depositor's remark. Sampled rows, rich in hits. Any-hit rate of the full collection: about 19%. Calls follow the shape of the dose curve; as a rule, active = well fitted curve in the direction sought with a large enough effect; inconclusive = small, poorly fitted or top-dose-only effect, or another doubt; inactive = no such curve, though single readings can be large; an effect the other way counts as inactive or inconclusive. % is scaled to controls: 0 for no effect and ±100 for the full control effect; potency is read from the fitted curve at half-maximal effect.

SMILES | TDP1 inh | Gal4-VP16 FLuc | RORgamma inh | DT40 TDP1 no CPT | DT40 TDP1 CPT
CC(C)C[C@@H](CNCC(=O)[C@H](CC(C)C)NC(=O)c1[nH]cnc1C(=O)N[C@H](CN)CC(C)C)NC(=O)c1nc[nH]c1C(=O)N[C@@H](CC(=O)O)C(=O)O | . | . | . | -23% | -21%
NNC(=O)c1nc[nH]c1C(=O)Nc1ccccc1 | . | 0% | -7% | 0% | -23%
c1ccc(CNc2nc(NCc3ccccc3)c3ccccc3n2)cc1 | 9% | ? | ? | 5.2µM* | 5.8µM*
COc1nnc(-c2ccc(N3CCCCC3)c(NC(=O)C3CCCCC3)c2)c2ccccc12 | 0% | 0% | -1% | ? | -23%
COc1ccc(CNC(=O)C2CCN(S(=O)(=O)c3ccc(N4CCCC4=O)cc3)CC2)cc1 | . | . | . | 12µM* | 26µM*
CCCCCCCCCCCCCC[N+](C)(C)C | 6% | ? | ? | 0.6µM* | 0.94µM*
CCOC(=O)c1cccc(NC(=O)C2CCN(S(=O)(=O)c3cnc[nH]3)CC2)c1 | -4% | -1% | -1% | 3% | -29%
Cc1ccc(NC(=O)c2cc(C(C)(C)C)nn2Cc2ccccc2)cc1 | 0% | -19% | -16% | 29µM* | ?
COc1cc(OC)cc(-c2nnc(SCc3c(F)cccc3Cl)o2)c1 | -7% | ? | 41% | 23µM* | ?
O=C(O)CC(C(=O)Nc1ccc(F)cc1)C1CCCO1 (centres undefined) | . | 1% | -16% | ? | -10%
CCc1ccc(NC(=O)c2cnc(N3CCN(c4ccccn4)CC3)c3ccccc23)cc1 | 5% | -10% | 15% | 6.5µM* | 7.3µM*
COC(=O)c1c(NC(=O)CN2CCCC(C)C2)c2c(C)cccc2n1C (centres undefined) | 5% | -8% | -37% | 6.5µM* | ?
C=CCn1c(C)cc(C(=O)COC(=O)c2ccc(N)c([N+](=O)[O-])c2)c1C | 3% | ? | 22% | 16µM* | 18µM*
CN(CC(=O)Nc1cccc(F)c1)C(=O)c1sc2ccccc2c1Cl | 1% | . | . | ? | -28%
CC(C)N(Cc1ccccc1)C(=S)NC1CCCCC1 | -3% | ? | 13µM* | ? | -6%
CNc1oc(C)nc1S(=O)(=O)c1ccc(C)cc1 | 6% | -6% | -7% | -16% | -1%
CC(=N\NC(=O)c1ccccc1)/C(=N/O)C(=O)Nc1ccccc1 | 11% | ? | 5µM* | -8% | -14%
C[C@@H]1Cn2cnc(C(=O)Nc3ccccc3)c2C(=O)N1 | . | . | . | -10% | 13%
COC(CNC(=O)c1ccc2c(c1)ncn2-c1ccc(C)cc1C)OC | . | -1% | 14% | -9% | 26%
CC1=C(/C=C/C(C)=C/C=C/C(C)=C/C=O)C(C)(C)CCC1 | 19% | ? | ? | . | .
O=C(Nc1ccc(N2CCOCC2)cc1)c1ccc([N+](=O)[O-])o1 | -5% | ? | 11µM* | 12µM* | 5.2µM*
Cc1cc2c3c(c1)C(C)CC(C)(C)N3C(=O)C2=O (centres undefined) | 3% | 4% | -1% | ? | 23µM*
COc1ccc(C2CC(c3ccccc3OC(C)=O)=NN2C(=O)/C=C/c2ccccc2)cc1 (centres undefined) | 0% | -3% | -34% | 16µM* | 21µM*
O=c1oc(-c2ccco2)nc2c1cnn2-c1ccccc1 | -2% | ? | 0% | ? | ?
Cc1ccc(-n2ncc(C(=O)NCCN3CCc4ccccc4C3)c2C2CCN(C(=O)OC(C)(C)C)CC2)c(C)c1 | 6% | . | . | ? | ?
SMILES | TDP1 inh | Gal4-VP16 FLuc | RORgamma inh | DT40 TDP1 no CPT | DT40 TDP1 CPT
Cc1cccc(N2CC(=O)N(c3cccc(C)c3)CC2=O)c1 | 4% | 1% | 10% | -15% | -6%
O=C(NCCN1CCOCC1)c1cc2cc([N+](=O)[O-])ccc2s1 | 3% | -9%[10 µM] | 8% | ? | 2%
O=C(CNC(=O)c1ccccc1)N/N=C/C=C/c1ccccc1 | 2% | 5% | -22% | -5% | -11%
CC1CN(CCOCCOc2ccccc2-c2ccccc2)CC(C)O1 (centres undefined) | . | 1% | -42%[1.91 µM] | 23µM* | ?
COc1ccccc1NC(=O)c1ccc(C(=O)c2ccccc2)o1 | 5% | -10% | ? | ? | ?
Cc1ccc2nc(NC(=O)c3ccc(Cl)s3)sc2c1 | 1% | ? | -32% | ? | 21µM*
O=C(CC1SC(N2CCCC2)=NC1=O)Nc1ccc(C(=O)N2CCCC(C(F)(F)F)C2)cc1 (centres undefined) | -8%[0.505 µM] | . | . | -24% | -9%
COc1ccccc1N1CCN(C(=O)Cn2nc(C(F)(F)F)c3c2CCC3)CC1 | 5% | -3% | 32% | -26% | -20%
O=C(NCCc1ccc(Cl)cc1)C1CCC(CNc2nc(=S)[nH]c3ccccc23)CC1 (centres undefined) | 5% | ? | 11µM* | 9.2µM* | 6.5µM*
CCC(C)[C@H](NC(=O)C1CCN(C(=O)[C@H](Cc2ccccc2)NS(=O)(=O)c2ccc(C)cc2)CC1)C(=O)O (some centres undefined) | . | -3% | 7% | 4% | 15%
COC(=O)CSc1nc2[nH]ncc2c(=O)[nH]1 | 5% | 4% | -1% | -1% | -10%
Cc1cccc(NC(=S)NC2CCCCCC2)c1C | 10% | 7.1µM* | 3.2µM* | 10µM* | 21µM*
COCCCn1c(C(=O)Nc2ccc3c(c2)OCO3)cc2c(=O)n3cccc(C)c3nc21 | . | . | . | 12µM* | ?
O=C(CN1CCCCC1)Nc1nc(-c2ccc(Cl)cc2)cs1 | . | -25% | 0% | -2% | ?
Cn1c(=N)n(CC(=O)c2ccc(Br)s2)c2ccccc21 | -2% | 2% | 23% | 18µM* | 26µM*
CCN1C(=O)[C@H]2[C@@H](c3ccc(-c4cc(C(C)=O)cs4)cc3)N[C@@](Cc3ccccc3)(C(=O)OC)[C@H]2C1=O | 0% | . | . | ? | ?
CN(CCCNC(=O)c1cc2c(Cl)nc3ccccc3c2s1)Cc1ccccc1 | 8% | 11µM* | ? | 21µM* | 15µM*
CCOc1cc(C(=O)Nc2ccc3oc(-c4ccc(CC)cc4)nc3c2)cc(OCC)c1OCC | -2%[12.3 µM] | . | . | 8.2µM* | 23µM*
Clc1ccc(N2CCN(c3cnc4ccccc4n3)CC2)cc1 | 8% | 1% | 27% | ? | 23µM*
O=C(C1CCCN(S(=O)(=O)c2cccc3cccnc23)C1)N1CCN(c2ccc(F)cc2)CC1 (centres undefined) | 4% | -1% | 31% | ? | 23µM*
CCc1cccc(-n2nnc(S(=O)(=O)c3ccc(OC)cc3)c2C)c1 | -3% | . | . | ? | -19%

Screens from PubChem.
